This passage reports potency estimated from few doses results from PMC11062922 (Nature Chemical Biology, 2023).

Read-outs that look alike come from different tables or passages of the source.

Common to all, as to design: species or system human, MV4-11 + K-562 + COLO205 + SK-N-BE2 + OVCAR-8
For one test, the system named is CDC42BPB. The note with it: read-out: apparent Kd, n = 1.
The next test relates to CIT. The conditions noted are these: read-out: apparent Kd; compound concentrations: 100 nM and 1000 nM (sheet 'Samples'), CATDS: 0.106368492262706; n = 1.
For a further test, the system named is CLK1. The conditions noted are these: read-out: apparent Kd; compound concentrations: 100 nM and 1000 nM (sheet 'Samples'), CATDS: 0.214527954353402; n = 1.
Another test concerns CLK4. The note with it: read-out: apparent Kd; compound concentrations: 100 nM and 1000 nM (sheet 'Samples'), CATDS: 0.24205596503661; n = 1.
A further test relates to MARK3. The note with it: read-out: apparent Kd; compound concentrations: 100 nM and 1000 nM (sheet 'Samples'), CATDS: 9.9321002689151103E-2; n = 1.
Another test has as its system MELK. The note with it: read-out: apparent Kd, n = 1.
The test system of a further test is PHKG2. The note with it: read-out: apparent Kd; compound concentrations: 100 nM and 1000 nM (sheet 'Samples'), CATDS: 0.61617859145014098; n = 1.
A further test concerns CDC42. The conditions noted are these: read-out: apparent Kd; compound concentrations: 100 nM and 1000 nM (sheet 'Samples'), CATDS: 0.328417840290395; n = 1.
The subject of the next test is CDK6. The note with it: read-out: apparent Kd; compound concentrations: 100 nM and 1000 nM (sheet 'Samples'), CATDS: 0.35899533679328099; n = 1.
In the next test the test system is MAP2K1. The note with it: read-out: apparent Kd; compound concentrations: 100 nM and 1000 nM (sheet 'Samples'), CATDS: 0.31550250727948498; n = 1.
The test system of the next test is CAMK4. The conditions noted are these: read-out: apparent Kd; compound concentrations:100 nM and 1000 nM (sheet 'Samples'); n = 1.
In the next test the test system is CDK2. The conditions noted are these: read-out: apparent Kd; compound concentrations:100 nM and 1000 nM (sheet 'Samples'); n = 1.
In another test the test system is CDK4. The note with it: read-out: apparent Kd; compound concentrations:100 nM and 1000 nM (sheet 'Samples'); n = 1.
Another test relates to GSK3A. The note with it: read-out: apparent Kd; compound concentrations:100 nM and 1000 nM (sheet 'Samples'); n = 1.
A further test concerns ILK. The conditions noted are these: read-out: apparent Kd; compound concentrations:100 nM and 1000 nM (sheet 'Samples'); n = 1.
The next test deals with OPA1. The conditions noted are these: read-out: apparent Kd; compound concentrations:100 nM and 1000 nM (sheet 'Samples'); n = 1.
The next test deals with SMC4. The note with it: read-out: apparent Kd; compound concentrations:100 nM and 1000 nM (sheet 'Samples'); n = 1.
The next test relates to VDAC3. The note with it: read-out: apparent Kd; compound concentrations:100 nM and 1000 nM (sheet 'Samples'); n = 1.
In a further test the test system is CDC42BPA. The note with it: read-out: apparent Kd; compound concentrations:100 nM and 1000 nM (sheet 'Samples'); n = 1.
Another test concerns CHEK1. The note with it: read-out: apparent Kd; compound concentrations:100 nM and 1000 nM (sheet 'Samples'); n = 1.
The subject of a further test is LATS1. The conditions noted are these: read-out: apparent Kd; compound concentrations:100 nM and 1000 nM (sheet 'Samples'); n = 1.
For another test, the system named is PIM1. The note with it: read-out: apparent Kd; compound concentrations:100 nM and 1000 nM (sheet 'Samples'); n = 1.
The test system of another test is PKN1. The note with it: read-out: apparent Kd; compound concentrations:100 nM and 1000 nM (sheet 'Samples'); n = 1.
In the next test the test system is PKN2. The conditions noted are these: read-out: apparent Kd; compound concentrations:100 nM and 1000 nM (sheet 'Samples'); n = 1.
The subject of a further test is PRKCA. The conditions noted are these: read-out: apparent Kd; compound concentrations:100 nM and 1000 nM (sheet 'Samples'); n = 1.
Another test has as its system PRKCB. The note with it: read-out: apparent Kd; compound concentrations:100 nM and 1000 nM (sheet 'Samples'); n = 1.
In a further test the test system is PRKCD. The note with it: read-out: apparent Kd; compound concentrations:100 nM and 1000 nM (sheet 'Samples'); n = 1.
The subject of the next test is PRKCI. The note with it: read-out: apparent Kd; compound concentrations:100 nM and 1000 nM (sheet 'Samples'); n = 1.
The next test has as its system PRKCZ. The note with it: read-out: apparent Kd; compound concentrations:100 nM and 1000 nM (sheet 'Samples'); n = 1.
The next test has as its system PRKG1. The conditions noted are these: read-out: apparent Kd; compound concentrations:100 nM and 1000 nM (sheet 'Samples'); n = 1.
Another test relates to PRKX. The note with it: read-out: apparent Kd; compound concentrations:100 nM and 1000 nM (sheet 'Samples'); n = 1.
The next test concerns ROCK2. The note with it: read-out: apparent Kd; compound concentrations:100 nM and 1000 nM (sheet 'Samples'); n = 1.
The next test has as its system RPS6KA5. The note with it: read-out: apparent Kd; compound concentrations:100 nM and 1000 nM (sheet 'Samples'); n = 1.
A further test relates to RPS6KB1. The note with it: read-out: apparent Kd; compound concentrations:100 nM and 1000 nM (sheet 'Samples'); n = 1.
Where [1] appears, read: compound concentrations:100 nM and 1000 nM (sheet 'Samples').

For the molecule `FC1=CC(C3=NC2=CC(OC)=C(OC)C=C2C(N[C@H]4[C@H]([C@](C)(O)C)CNC4)=N3)=C(O)C=C1.Cl.Cl` [CCT241533], the potency estimated from few doses is 1010 nM with CDC42BPB (compound concentrations: 100 nM and 1000 nM (sheet 'Samples'), CATDS: 0.117626319285852); 1490 nM in the test on CIT; 163 nM in the test on CLK1; 121 nM in the test on CLK4; 2010 nM with MARK3; 2590 nM with MELK (compound concentrations: 100 nM and 1000 nM (sheet 'Samples'), CATDS: 9.4221597644958896E-2). For the same molecule, the potency estimated from few doses with PHKG2 is 20.8 nM.
Take `CCn1c(-c2ccccn2)nc2cnccc21` [SB-736398]: the potency estimated from few doses with CDC42 was 1930 nM; in the test with CDK6 it was 1630 nM; in the test with MAP2K1, 2100 nM.
On to `O=C(Nc1n[nH]c2nc(-c3nccs3)c(Br)cc12)C1CC1` [SB-742251], for which the potency estimated from few doses in the test with CAMK4 is 1800 nM; with CDK2, 1640 nM; in the test on CDK4, 1480 nM; with GSK3A, 873 nM; in the test on ILK, 2010 nM; in the test on OPA1 it was 1520 nM. For the same molecule, the potency estimated from few doses in the test on SMC4 is 1950 nM; in the test on VDAC3, 2000 nM.
As for `CCn1c(-c2nonc2N)nc2cncc(CNC3CCNCC3)c21` [SB-747651A], the potency estimated from few doses in the test on CDC42BPA is 1740 nM; with CDC42BPB (setting [1]), 1900 nM; in the test with CHEK1, 2160 nM; in the test on GSK3A, 1100 nM; with LATS1, 782 nM; in the test with MELK (setting [1]), 655 nM. Moreover, the potency estimated from few doses in the test with PIM1 is 1120 nM; in the test on PKN1 it was 40 nM; in the test with PKN2, 94.5 nM; in the test on PRKCA it was 197 nM; in the test with PRKCB, 153 nM; with PRKCD it was 632 nM. Also, the potency estimated from few doses is 1480 nM with PRKCI; 2000 nM with PRKCZ; 702 nM in the test with PRKG1; 1590 nM in the test on PRKX; 36.2 nM in the test on ROCK2; 96.1 nM with RPS6KA5. The potency estimated from few doses with RPS6KB1 was 22.2 nM.
